TDP1 cell noCPT – qHTS for Inhibitors of human tyrosyl-DNA phosphodiesterase 1 (TDP1): qHTS in cells in absence of CPT; DT40 Tdp1-/- hTDP1 cells, no CPT, ATP luminescence, 48 h; Potency, µM (series often up to 46.2 µM), most hits filed as inhibitors; 420,000 compounds, 15% hits; AID 686978, 2013; also: nearly all actives have a fitted effect of over 55% in size
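Cells were dispensed at 400 per well, compounds added by pin tool, plates incubated ≥48 hr at 37 °C, then CellTiter-Glo added for 30 min at room temperature before luminescence reading. Line: DT40 Tdp1-/- complemented with hTDP1; camptothecin omitted.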
DT40 TDP1 CPT – growth inhibition of DT40 Tdp1-/-;hTDP1 cells with camptothecin (screen for TDP1 inhibitors) | chicken DT40 Tdp1-/-;hTDP1 cells + 20 nM CPT, ATP luminescence, 48 h | Potency, µM (top dose mostly 46.2 µM), most hits filed as inhibitors | 420,000 compounds, 12% hits | AID 686979; also: nearly all actives have a fitted effect of over 55% in size
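Cell growth measured by CellTiter-Glo luminescence after a minimum 48 h, 37 C compound exposure with 20 nM CPT in Tdp1-knockout DT40 cells stably expressing hTDP1, seeded 400/well; qHTS titration format.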
DRD3 antagonist – antagonists of human D3 dopamine receptor; D3R cells, DiscoveRx beta-arrestin luminescence, antagonist mode; hits give low values; 360,000 compounds, 2.5% hits; AID 652054; max response, negative = inhibition, %; in the data active = max response below about -50%; inconclusive = no clear call, values can overlap the other calls
Target sequence (P35462 whole entry, looked up): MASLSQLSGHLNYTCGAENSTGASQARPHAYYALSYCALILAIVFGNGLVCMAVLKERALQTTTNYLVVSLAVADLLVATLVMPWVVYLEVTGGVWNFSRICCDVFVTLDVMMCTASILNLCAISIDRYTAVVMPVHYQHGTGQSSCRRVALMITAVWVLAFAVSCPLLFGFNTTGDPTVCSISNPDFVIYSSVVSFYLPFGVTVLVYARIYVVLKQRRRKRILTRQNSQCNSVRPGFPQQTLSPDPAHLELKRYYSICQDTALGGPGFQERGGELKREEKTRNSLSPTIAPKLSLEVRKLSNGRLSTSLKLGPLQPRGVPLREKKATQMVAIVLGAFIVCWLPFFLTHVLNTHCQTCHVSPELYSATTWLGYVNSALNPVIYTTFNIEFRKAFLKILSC
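Cells plated overnight at 1500 cells/well, then exposed to library compounds with dopamine controls for 90 minutes at 37 degrees C. DiscoveRx reagent added for 30–60 minutes at room temperature; luminescence read, quantitative HTS format.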
ClpP mod – qHTS Assay for Activators of ClpP; purified B. subtilis ClpP, FRET peptide cleavage, 20 min; 340,000 compounds, 1.9% hits; AID 651965, 2013; ATP-dependent Clp protease proteolytic subunit (Bacillus subtilis (strain 168)), P80244; Potency, µM (doses to about 57.5 µM); active = well fitted falling curve with a large enough effect; inconclusive = small, poorly fitted or top-dose-only effect; inactive = no such curve, though single readings can be large or run the other way; also: the source files actives as falling curves though it sought activators and does not explain the sign; nearly all actives have a fitted effect of over 65% in size
Target sequence (P80244 whole entry, looked up): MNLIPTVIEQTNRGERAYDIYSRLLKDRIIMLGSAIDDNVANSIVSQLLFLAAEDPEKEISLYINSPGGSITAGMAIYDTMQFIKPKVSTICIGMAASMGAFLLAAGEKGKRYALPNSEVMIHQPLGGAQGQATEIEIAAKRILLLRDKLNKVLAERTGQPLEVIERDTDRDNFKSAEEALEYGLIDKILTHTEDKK
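Purified B. subtilis ClpP, 10 microg/mL final in Tris/HCl pH8 with KCl, BSA, glycerol and Tween-20, cleaved an Abz/nitrotyrosine-quenched decapeptide. Fluorescence (ex 320, em 430) was read at 0 and 20 min at room temperature. Delta was normalized to 5.8 microM ADEP and DMSO/no-enzyme controls.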
IL-1B inflam inh – inflammasome signaling inhibition, IL-1 beta readout; activity change, % at 57.5 µM; THP-1 LPS/ATP IL-1B secretion, AlphaLISA, 16 h; hits give low values; 360,000 compounds, 4.7% hits; in the data active = activity change below about -50%; inconclusive = mostly about -30% to -49%
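Secreted IL-1B measured by AlphaLISA bead assay after 16 h compound exposure of THP-1 cells; compounds (final up to 57.5 uM) added 1 h before LPS (250 ng/mL) and ATP (1.25 mM) stimulation; lower signal means less secretion.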
D3 ag – D3 dopamine receptor (human) agonism. D3R DiscoveRx beta-arrestin cells, luminescence, 90 min. P35462. 410,000 compounds, 0.58% hits. AID 652048. max activation, %; in the data active = max activation above about 30%
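Agonist mode: compounds and dopamine controls were applied to plated cells for 90 min at 37 degrees C after an overnight attachment at 1500 cells/well. Luminescent read-out followed 30 - 60 minutes at room temperature with DiscoveRx detection reagent.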
Large screens that a line does not name were inactive. The list is not random: actives were taken first. Their share in the collection is about 21%. Unless noted, calls follow the shape of the dose curve; as a rule, active = well fitted inhibition curve with a large enough effect; inconclusive = small, poorly fitted or top-dose-only effect; inactive = flat fitted curve, though single readings scatter.

COc1ccc(C(C)NC(=O)C2CCN(CCCc3ccccc3)CC2)cc1OC (stereo unspecified)	none
CCN1C(=O)[C@H]2[C@@H](c3ccc(-c4ccc(F)cc4)cc3)N[C@@](CC(C)C)(C(=O)OC)[C@H]2C1=O	TDP1 cell noCPT 18.4µM, DT40 TDP1 CPT 13µM, DRD3 antagonist inconclusive, IL-1B inflam inh -65.8
Cc1cc(C)c(C#N)c(Sc2nc(C)c([N+](=O)[O-])c(C)c2C#N)n1	TDP1 cell noCPT 5.8µM, DT40 TDP1 CPT 3.7µM, IL-1B inflam inh inconclusive
CC(C)(C)NC(=O)C(C1CC1)n1c(=O)c(-c2ccco2)nc2ccccc21 (stereo unspecified)	TDP1 cell noCPT 16µM, DT40 TDP1 CPT inconclusive
NC(=O)COc1ccc2cc(-c3ccc(F)cc3)c(=O)oc2c1	none (no result: ClpP mod)
CC(=O)N1CCSc2ccc(S(=O)(=O)Nc3cccc(C)c3)cc21	TDP1 cell noCPT 13µM, DT40 TDP1 CPT 18µM
Cc1sc2nc(SCC(=O)N3CCCCC3)[nH]c(=O)c2c1C	none
CCOC(=O)c1ccc(NC(=O)c2nc[nH]c2C(=O)NC[C@H](C)O)cc1	TDP1 cell noCPT inconclusive
COc1ccc(NC(C)C(=O)N/N=C/c2c(O)ccc3ccccc23)cc1 (stereo unspecified)	TDP1 cell noCPT 5.8µM, DT40 TDP1 CPT 4.6µM (no result: ClpP mod)
COc1ccc(Oc2nc3c(c(=O)n(C)c(=O)n3C)n2C)cc1	DT40 TDP1 CPT inconclusive
CC(=O)Nc1ccc(S(=O)(=O)NCCC(=O)OCC(=O)NNC(=O)c2ccccc2)cc1	DRD3 antagonist inconclusive (no result: ClpP mod)
CC(Oc1ccc2ccc(=O)oc2c1)C(=O)N1CCOCC1 (stereo unspecified)	none (no result: ClpP mod)
CC(C)(C)OC(=O)NCCc1nnc(SCc2ccc(Cl)cc2Cl)o1	TDP1 cell noCPT inconclusive, DT40 TDP1 CPT inconclusive
CCC[C@@H](CN1CCC[C@H]1CN1C(N)=NC[C@@H]1Cc1ccccc1)N1C[C@@H]([C@H](C)CC)N(CCc2ccc(Cl)c(Cl)c2)C1=N	TDP1 cell noCPT inconclusive, DT40 TDP1 CPT inconclusive, DRD3 antagonist -63.6, IL-1B inflam inh inconclusive
Cc1ccc(Cn2c(=N)n(CC(=O)c3ccc([N+](=O)[O-])cc3)c3ccccc32)cc1	TDP1 cell noCPT 2.9µM, DT40 TDP1 CPT 4.6µM, IL-1B inflam inh -102
Cc1cn2c(=O)cc(COc3ccc(NC(=O)c4cccc(F)c4)cc3)nc2s1	none (no result: DRD3 antagonist, IL-1B inflam inh)
COC(=O)CCCC1=CC2=C(c3ccccc3)C(=O)C(C)(OC(=O)C3CCCC3)C(=O)C2=CN1CC1CC1 (stereo unspecified)	none
C[C@H](NC(=O)OC(C)(C)C)c1nnc(SCC(=O)Nc2cccc(Cl)c2)o1	none
Cc1ccccc1NC(=O)CSc1nnc(-c2ccco2)c(-c2ccco2)n1	TDP1 cell noCPT inconclusive, DT40 TDP1 CPT inconclusive, DRD3 antagonist inconclusive
COC(=O)c1cc(=O)nc(NN=Cc2ccc(OC)cc2)s1	none
O=C(NCC(=O)N1CCN(c2ccccc2)CC1)c1ccccc1	none (no result: ClpP mod)
O=C(NC(=O)c1ccccc1)Nc1ccc(Cl)cn1	none
O=C(NCc1ccccc1)C(c1ccc(C(F)(F)F)cc1)n1c(=O)c(-c2ccco2)nc2ccccc21 (stereo unspecified)	TDP1 cell noCPT 21µM, DT40 TDP1 CPT inconclusive
COc1ccccc1CCNC(=O)c1ccc2c(c1)c(C)c(C)n2Cc1ccc(Cl)cc1	TDP1 cell noCPT 21µM, DT40 TDP1 CPT 23µM, ClpP mod inconclusive (no result: DRD3 antagonist, IL-1B inflam inh)
O=[N+]([O-])c1cc(-c2nc(-c3ccncc3)no2)cc([N+](=O)[O-])c1	TDP1 cell noCPT 10µM, DT40 TDP1 CPT 10µM
O=C(c1ccccc1)c1coc(-c2ccccc2)c1	TDP1 cell noCPT inconclusive, DT40 TDP1 CPT inconclusive
OC(CNCc1cccc(Cl)c1)c1ccccc1 (stereo unspecified)	TDP1 cell noCPT inconclusive (no result: ClpP mod)
COc1nc(Nc2ccc([N+](=O)[O-])cc2)nc(NC2CCCCC2)n1	TDP1 cell noCPT inconclusive, DT40 TDP1 CPT inconclusive, IL-1B inflam inh -78.4 (no result: ClpP mod)
Cc1cccc[n+]1C1C(c2ccccc2)C(C#N)=C(C(=C=[N-])C#N)NC1(O)C1CC1 (stereo unspecified)	TDP1 cell noCPT inconclusive, DT40 TDP1 CPT 23µM

Source: PubChem BioAssay
